Measured values as given in PubChem BioAssay (Tox21).
A number with no mark means an inactive call. Results filed as inconclusive are left out. Where a call stands in place of a potency, no number is given. Calls of active or inactive are those of the source. Unless noted, the call rests on the fitted dose curve; in most records, active means well fitted curve in the direction sought with a large enough effect in the repeat runs; inconclusive means weak or mixed curves; inactive means no such curve, though single readings can be large; an effect the other way counts as inactive or inconclusive.

Legend:
[1] = qHTS assay for small molecule agonists of the p53 signaling pathway (AID 651631; calls by dose curve; further: nearly all actives have a fitted effect of over 15% in size; further: potency means the concentration at half of the fitted maximal effect)
Outline: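 HCT-116 cells carrying a stable p53 response element–beta-lactamase reporter were plated, rested 5 h at 37 °C, then exposed to compound in DMSO for 16 h at 37 °C; reporter activity was read as FRET substrate fluorescence after 2 h at room temperature.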

[2] = qHTS assay for small molecules that induce genotoxicity in human embryonic kidney cells expressing luciferase-tagged ATAD5 (AID 651632); further: nearly all actives have a fitted effect of over 15% in size; further: potency means the concentration at half of the fitted maximal effect
Outline: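 A rise in luciferase signal from ATAD5-tagged HEK293T cells marks genetic stress. Cells were exposed to compounds for 16 hr at 37C, 5% CO2, then luciferase was quantified after a 30 min room-temperature incubation with Amplite.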

[3] = qHTS assay for small molecule agonists of the p53 signaling pathway - cell viability (AID 651633; calls by dose curve; further: nearly all actives have a fitted effect of over 30% in size; further: potency means the concentration at half of the fitted maximal effect)
Outline: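 p53RE-bla cells, seeded at 4,000 per well and rested 5 h at 37 C/5% CO2, received compounds in DMSO for 16 h at 37 C. CellTiter-Glo was then added, and luminescence was read after 30 min at room temperature to gauge cytotoxicity.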

[4] = qHTS assay for small molecules that induce genotoxicity in human embryonic kidney cells expressing luciferase-tagged ATAD5 - cell viability (AID 651634; calls by dose curve; further: nearly all actives have a fitted effect of over 25% in size)
Outline: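 Cytotoxicity counter-readout: after 15.5 hr compound treatment at 37C, live-cell protease activity in ATAD5-luciferase HEK293T cells measured by CellTiter-Fluor fluorescence, 30 min development at 37C.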

[5] = qHTS assay for small molecule disruptors of the mitochondrial membrane potential - cell viability (AID 720634; calls by dose curve;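 further: human HepG2 liver cancer cells; series mostly up to about 83 µM; nearly all actives have a fitted effect of over 20% in size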)
Outline: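 Cytotoxicity was quantified from ATP content by CellTiter-Glo luminescence in the same wells as the MMP dye read-out. HepG2 (2,000 cells/well) were plated overnight and exposed to compounds for 1 hr at 37 C.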

[6] = qHTS assay to test for compound auto fluorescence at 590 nm (red) in HepG2 cells (AID 720674)
Outline: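 Intrinsic compound fluorescence in the red window (Ex/Em 540/590 nm) is measured in attached HepG2 cells exposed for 1 hr, DMSO vehicle as baseline, benchmarked to Rose Bengal sodium.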

[7] = qHTS assay to test for compound auto fluorescence at 535 nm (green) in HepG2 cells (AID 720675)
[8] = qHTS assay to test for compound auto fluorescence at 590 nm (red) in HEK293 cells (AID 720679)
Outline: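 Red channel, Ex/Em 540/590nm; signal expressed as equivalency to Rose Bengal sodium. HEK293, 2,000 cells/well, 10% dialyzed FBS; 23 nL compound pinned after 4-5 hr attachment; overnight 37C/5% CO2 before reading.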

[9] = qHTS assay to test for compound auto fluorescence at 535 nm (green) in HEK293 cells (AID 720680)
[10] = qHTS assay to test for compound auto fluorescence at 460 nm (blue) in HEK293 cell free culture (AID 720681)
Outline: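 Test compounds were pinned into cell-free culture medium (DMEM with 10% FBS) and fluorescence was read directly at Ex/Em 405/460 nm. Signals were expressed as fluorescence equivalents of triamterene, with DMSO vehicle as control.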

[11] = qHTS assay to test for compound auto fluorescence at 535 nm (green) in HEK293 cell free culture (AID 720682)
Outline: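 Read-out: 485/535 nm fluorescence intensity, calibrated against fluorescein. Medium only (DMEM + 10% FBS, no cells); test compound or DMSO vehicle added by pintool before plate reading.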

[12] = qHTS assay to test for compound auto fluorescence at 590 nm (red) in HEK293 cell free culture (AID 720683)
Outline: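 Tox21 10K library compounds were pinned into cell-free DMEM with 10% FBS and fluorescence was read at excitation 540 nm. Activity is expressed as Rose Bengal sodium equivalency.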

[13] = qHTS assay to test for compound auto fluorescence at 590 nm (red) in HepG2 cell free culture (AID 720684)
Outline: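 Ex 540 / Em 590 nm read of compound in cell-free MEM (10% FBS). Rose Bengal sodium reference.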

[14] = qHTS assay to test for compound auto fluorescence at 460 nm (blue) in HepG2 cell free culture (AID 720685)
Outline: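 Cell-free plates of MEM plus 10% FBS received 23 nL compound or DMSO vehicle; blue-channel (405/460 nm) intensity scored against triamterene as reference fluorophore.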

[15] = qHTS assay to test for compound auto fluorescence at 535 nm (green) in HepG2 cell free culture (AID 720686)
[16] = qHTS assay to test for compound auto fluorescence at 460 nm (blue) in HepG2 cells (AID 720687)
Outline: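 Cells (2,000/well in MEM with 10% FBS) attached overnight at 37 C, then were exposed to compound or DMSO for 1 hr at 37 C, 5% CO2. Fluorescence read at Ex/Em 405/460 nm, expressed as triamterene-equivalent signal.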

[17] = qHTS assay for small molecule disruptors of the mitochondrial membrane potential (AID 720635); further: potency means the concentration at half of the fitted maximal effect
Outline: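 HepG2 cells (2,000/well) attached overnight at 37C, then took compound for 1 hr at 37C, 5% CO2. Mito-MPS dye was added for 30 min; fluorescence was read at 490/535 nm (monomers) and 540/590 nm (aggregates).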

[18] = qHTS assay to test for compound auto fluorescence at 460 nm (blue) in HEK293 cells (AID 720678)
Outline: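 Blue read-out at excitation 405 nm and emission 460 nm follows overnight compound exposure of HEK293 cells at 37C in 5% CO2. Activity is given as auto fluorescence equivalency to triamterene.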

[19] = target: Glucocorticoid receptor (Homo sapiens) (UniProt P04150); assay: qHTS assay to identify small molecule agonists of the glucocorticoid receptor (GR) signaling pathway (AID 720691; active means well fitted activation curve with a large enough effect in the signal ratio in the repeat runs, not every such curve was filed as active; the % refers to the signal ratio)
Outline: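 Agonist-mode qHTS in HeLa cells stably expressing a glucocorticoid-response-element beta-lactamase reporter. Fluorescence intensity read with FRET substrate (2 h, room temperature) after 18 h compound treatment at 37 C.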

[20] = target: Glucocorticoid receptor (Homo sapiens) (UniProt P04150); assay: qHTS assay to identify small molecule antagonists of the glucocorticoid receptor (GR) signaling pathway (AID 720692; active means well fitted inhibition curve with a large enough effect in the signal ratio in the repeat runs, not every such curve was filed as active; the % refers to the signal ratio; further: potency means the concentration at half of the fitted maximal effect)
Outline: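 Inhibition of dexamethasone-driven (5 nM final) beta-lactamase expression was measured in GRE-reporter HeLa cells over 18 h at 37C. Fluorescence was read after 2 h with the B/G FRET substrate at room temperature.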

Glucocorticoid receptor (Homo sapiens), sequence (P04150 whole entry, looked up): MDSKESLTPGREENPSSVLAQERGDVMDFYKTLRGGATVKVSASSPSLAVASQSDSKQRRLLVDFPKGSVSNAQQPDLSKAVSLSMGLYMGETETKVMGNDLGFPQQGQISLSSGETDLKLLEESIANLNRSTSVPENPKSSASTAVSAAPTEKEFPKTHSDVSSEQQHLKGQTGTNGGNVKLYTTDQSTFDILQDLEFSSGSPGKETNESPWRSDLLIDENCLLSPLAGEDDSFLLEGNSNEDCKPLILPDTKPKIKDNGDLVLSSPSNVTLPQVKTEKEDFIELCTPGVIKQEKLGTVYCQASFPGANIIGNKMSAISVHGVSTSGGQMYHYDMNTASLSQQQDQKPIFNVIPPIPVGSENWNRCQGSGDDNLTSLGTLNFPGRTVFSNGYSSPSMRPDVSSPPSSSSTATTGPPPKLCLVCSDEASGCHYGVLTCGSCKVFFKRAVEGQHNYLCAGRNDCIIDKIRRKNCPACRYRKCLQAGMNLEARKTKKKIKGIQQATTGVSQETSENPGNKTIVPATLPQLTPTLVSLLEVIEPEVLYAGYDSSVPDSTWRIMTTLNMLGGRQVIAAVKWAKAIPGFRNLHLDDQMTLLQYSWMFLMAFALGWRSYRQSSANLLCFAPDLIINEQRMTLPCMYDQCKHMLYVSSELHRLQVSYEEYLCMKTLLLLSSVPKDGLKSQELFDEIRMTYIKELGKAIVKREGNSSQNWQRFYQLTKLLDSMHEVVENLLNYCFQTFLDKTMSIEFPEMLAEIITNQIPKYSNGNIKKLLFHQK

SMILES	Potency [1]	Potency [2]	Potency [3]	Potency [4]	Potency [5]	outcome [6]	outcome [7]	outcome [8]	outcome [9]	Potency [10]	outcome [11]	outcome [12]	outcome [13]	outcome [14]	outcome [15]	outcome [16]	Potency [17]	Potency [18]	Potency [19]	Potency [20]
CCCCOC(=O)CC#N	inactive	inactive	inactive	inactive	inactive	inactive	inactive	inactive	inactive	inactive	inactive	inactive	inactive	inactive	inactive	inactive	–	–	–	–
COC(=O)C(C)(C)C	inactive	inactive	inactive	inactive	–	inactive	inactive	inactive	inactive	inactive	inactive	inactive	inactive	inactive	inactive	inactive	inactive	inactive	inactive	–
Cc1ccccc1CCO	inactive	inactive	inactive	inactive	inactive	inactive	inactive	inactive	inactive	inactive	inactive	inactive	inactive	–	inactive	inactive	–	inactive	–	–
c1ccc(CCNc2nc(-c3ccccc3)cs2)cc1	inactive	3.35 µM (active)	inactive	inactive	–	inactive	inactive	inactive	inactive	inactive	inactive	inactive	inactive	inactive	inactive	inactive	10.6 µM (active)	inactive	–	–
O=S(=O)(O)c1cc(Cl)c(Cl)cc1Cl	inactive	inactive	inactive	inactive	inactive	inactive	inactive	inactive	inactive	inactive	inactive	inactive	inactive	–	inactive	inactive	–	inactive	–	–
COC(=O)/C=C/C(C)=C\C=C\C(C)=C\C=C\C=C(C)\C=C\C=C(C)\C=C\C(=O)O	inactive	inactive	inactive	inactive	inactive	inactive	inactive	inactive	inactive	inactive	inactive	inactive	inactive	inactive	inactive	inactive	–	inactive	inactive	–
CCCCOc1ccc(N)cc1	inactive	inactive	inactive	inactive	inactive	inactive	inactive	inactive	inactive	inactive	inactive	inactive	inactive	–	inactive	inactive	–	inactive	inactive	–
O=C(Cl)c1cc(Cl)cc(Cl)c1	inactive	inactive	inactive	inactive	inactive	inactive	inactive	inactive	inactive	inactive	inactive	inactive	inactive	–	inactive	inactive	–	inactive	inactive	inactive
Cc1cc(C)n(CO)n1	inactive	inactive	inactive	inactive	–	inactive	inactive	inactive	inactive	inactive	inactive	inactive	inactive	inactive	inactive	–	inactive	inactive	inactive	–
CC(CN=Cc1ccccc1O)N=Cc1ccccc1O (configuration not stated)	inactive	inactive	inactive	inactive	–	inactive	inactive	inactive	inactive	inactive	inactive	inactive	inactive	inactive	inactive	inactive	inactive	inactive	inactive	–
Cc1cc(N)n(-c2ccccc2)n1	inactive	inactive	inactive	inactive	inactive	inactive	inactive	inactive	inactive	inactive	inactive	inactive	inactive	–	inactive	inactive	–	inactive	–	–
Cc1c(Cl)cccc1Nc1ccccc1C(=O)O	21.1 µM (active)	inactive	18.8 µM (active)	–	inactive	inactive	inactive	inactive	inactive	inactive	inactive	inactive	inactive	inactive	inactive	inactive	11.9 µM (active)	inactive	–	–
CCCCCO	inactive	inactive	inactive	–	inactive	inactive	inactive	inactive	inactive	inactive	inactive	inactive	inactive	inactive	inactive	–	–	inactive	–	inactive
CCCCCC1CCC(=O)O1 (configuration not stated)	inactive	inactive	inactive	inactive	–	–	inactive	inactive	inactive	inactive	inactive	inactive	inactive	inactive	inactive	inactive	inactive	inactive	inactive	–
C=C(C)C(=O)OCCCCCCCCCCOC(=O)C(=C)C	inactive	inactive	inactive	–	inactive	inactive	inactive	inactive	inactive	inactive	inactive	inactive	inactive	inactive	inactive	inactive	–	–	–	–
CCCC(=O)OCCC(C)C	inactive	inactive	inactive	–	–	inactive	inactive	inactive	inactive	inactive	inactive	inactive	inactive	inactive	inactive	inactive	inactive	inactive	inactive	inactive
CC1=C(C)C(=O)C(C(CCCCCC(=O)O)c2ccccc2)=C(C)C1=O (configuration not stated)	inactive	inactive	inactive	–	inactive	–	inactive	inactive	inactive	inactive	inactive	inactive	inactive	inactive	inactive	inactive	inactive	inactive	–	inactive
Cc1ccc(NC(=O)c2ccc(CN3CCN(C)CC3)cc2)cc1Nc1nccc(-c2cccnc2)n1	inactive	inactive	inactive	–	–	inactive	inactive	inactive	inactive	inactive	inactive	inactive	inactive	inactive	inactive	–	2.11 µM (active)	inactive	–	–
[O-][n+]1ccc(Cl)cc1	inactive	inactive	inactive	–	–	inactive	inactive	inactive	inactive	inactive	inactive	inactive	inactive	inactive	inactive	inactive	–	inactive	inactive	–
OCCCO	inactive	inactive	inactive	–	–	inactive	inactive	inactive	inactive	inactive	inactive	inactive	inactive	inactive	inactive	inactive	–	inactive	–	inactive
CCCCCCCCS	inactive	inactive	inactive	–	inactive	–	inactive	inactive	inactive	inactive	inactive	inactive	inactive	inactive	inactive	inactive	inactive	inactive	–	–
COc1cccc([C@H](O)C2CCN(CCc3ccc(F)cc3)CC2)c1OC	inactive	inactive	inactive	–	inactive	inactive	inactive	inactive	inactive	inactive	inactive	inactive	inactive	inactive	inactive	inactive	–	inactive	inactive	–
CCCCCCCCCCCCCCCCN	inactive	inactive	inactive	–	inactive	inactive	inactive	inactive	inactive	inactive	inactive	inactive	inactive	inactive	inactive	–	inactive	–	inactive	–
Cc1cc(SC2=C(O)C[C@@](CCc3ccc(N)cc3)(C(C)C)OC2=O)c(C(C)(C)C)cc1CO	inactive	inactive	inactive	inactive	–	–	inactive	inactive	inactive	inactive	inactive	inactive	inactive	–	inactive	inactive	–	inactive	–	–
Cc1cccc(C)c1NC(=O)CN1CCCC1	inactive	inactive	inactive	inactive	–	inactive	inactive	inactive	inactive	inactive	inactive	inactive	inactive	–	inactive	inactive	inactive	–	–	–
CCOc1cc(OCC)c(C(C)=O)cc1OCC	inactive	inactive	inactive	–	–	inactive	inactive	inactive	inactive	inactive	inactive	inactive	inactive	inactive	inactive	inactive	–	inactive	inactive	–
CC(C)(C)NCC(O)COc1ccc(NC(=O)NC2CCCCC2)cc1 (configuration not stated)	inactive	inactive	inactive	inactive	–	inactive	inactive	inactive	inactive	inactive	inactive	inactive	inactive	inactive	inactive	inactive	–	inactive	inactive	inactive
Cc1ccc2c(Cl)cc(Cl)c(O)c2n1	2.37 µM (active)	5.96 µM (active)	0.944 µM (active)	–	–	inactive	inactive	inactive	inactive	inactive	inactive	inactive	inactive	inactive	inactive	–	9.44 µM (active)	–	inactive	16.9 µM (active)
